The term viability denotes a read-out of living cells in per cent, often relative to untreated cells.

The record followed here is PubChem BioAssay.

Test [1] can be described thus: ovarian cancer cell viability with rucaparib, profiling panel, oncology-focused library, rucaparib conditional (AID 1508598). Conditions: patient-derived ovarian cancer cells, CellTiter-Glo viability, 144 h, stronger effect = lower value. On the technique in general: Cellular ATP, detected with luciferase, serves as a proxy for viable cell number.
Test [2] is described as follows: survival rescue of mitochondrial mutant cells in low glucose, primary screen, MELAS cybrids, Rieske KO mouse fibroblasts, CellTiter-Glo (AID 1508586;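 active = mean z-score across replicates of 1.96 or higher in either the MELAS or the Rieske mutant cell line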;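 also: z relative to plate mean and SD of compound and empty wells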).
Test [3] can be described thus: viability rescue of complex I mutant cybrids, primary screen, cell-based, galactose medium, ATP luminescence (AID 1645843;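 active = z-score of at least 1.8 in each of two replicates, scored against plate mean and spread of sample wells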;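 also: positive z means more ATP and so rescue of galactose-driven cybrid death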). Particulars: complex I mutant cybrid cells, 72 h, stronger effect = higher value.
Test [4] addresses ATP-dependent translocase ABCB1 (Homo sapiens) (UniProt P08183). As to the kind of experiment: MDR1 (ABCB1) efflux transporter inhibition, cell-based (AID 377; in the data active = fluorescence slope change above about 50%). Particulars: MDR1-expressing cells, fluorescent substrate accumulation slope; stronger effect = higher value; concentration not given here.
Test [5] can be described thus: hESC survival regulators, cell-based (AID 493140; call rule not given here;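 also: cells exposed to compounds for four days before counting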). Particulars: human embryonic stem cell survival screen; stronger effect = higher value.
Test [6] is described as follows: kinase inhibitors against Plasmodium liver-stage infection, cell-based, known kinase inhibitor set, luminescence, hepatoma host viability (AID 624392; call rule not given here;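 also: infected cells incubated roughly two days before readout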). Particulars: Plasmodium liver stage in hepatoma cells, luciferase luminescence, concentration not given here; liver cell % of control: measured here: host liver cell viability; parasite % of control: stronger effect = lower value.

The nature of test [7]: modulators of glucocorticoid suppression of NF-kB, cell-based, luciferase, IL-1B stimulus, dexamethasone (AID 624486; call rule not given here;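 as to percent of negative control (+Dex): 100% = mean signal of vehicle control wells on the plate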). Particulars: NF-kB luciferase reporter, IL-1B + dexamethasone, luminescence; percent of negative control (+Dex): actives lie on both sides, concentration not given here; z-score: measured here: IL-1B alone, no Dex. A general note: In a reporter assay the amount or activity of a reporter protein is the signal.

Test [8] in a line: kinase inhibitors altering Pseudomonas killing of worms, whole organism (AID 651566; call rule not given here;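 also: tested at 14 µM; sign flipped so higher z means a lower ratio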). Particulars: C. elegans killed by P. aeruginosa, survival ratio.
Test [9] in a line: activators of macrophage pro-inflammatory response, cell-based, murine, luminescence (AID 652131; call rule not given here). Particulars: murine macrophage pro-inflammatory reporter, stronger effect = higher value.
[10] abbreviates: MELAS cybrid survival, CellTiter-Glo 48 h, stronger effect = higher value.
The mark [11] stands for this setting: Rieske KO mouse fibroblast survival, CellTiter-Glo 72 h.

Results filed as inconclusive are left out. Activity calls are given as the source filed them.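 The calls were made as follows, unless noted: active = normalized viability below 100% at a tested concentration; inactive = the rest.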

Chain of ATP-dependent translocase ABCB1 (Homo sapiens) (P08183 whole entry, looked up): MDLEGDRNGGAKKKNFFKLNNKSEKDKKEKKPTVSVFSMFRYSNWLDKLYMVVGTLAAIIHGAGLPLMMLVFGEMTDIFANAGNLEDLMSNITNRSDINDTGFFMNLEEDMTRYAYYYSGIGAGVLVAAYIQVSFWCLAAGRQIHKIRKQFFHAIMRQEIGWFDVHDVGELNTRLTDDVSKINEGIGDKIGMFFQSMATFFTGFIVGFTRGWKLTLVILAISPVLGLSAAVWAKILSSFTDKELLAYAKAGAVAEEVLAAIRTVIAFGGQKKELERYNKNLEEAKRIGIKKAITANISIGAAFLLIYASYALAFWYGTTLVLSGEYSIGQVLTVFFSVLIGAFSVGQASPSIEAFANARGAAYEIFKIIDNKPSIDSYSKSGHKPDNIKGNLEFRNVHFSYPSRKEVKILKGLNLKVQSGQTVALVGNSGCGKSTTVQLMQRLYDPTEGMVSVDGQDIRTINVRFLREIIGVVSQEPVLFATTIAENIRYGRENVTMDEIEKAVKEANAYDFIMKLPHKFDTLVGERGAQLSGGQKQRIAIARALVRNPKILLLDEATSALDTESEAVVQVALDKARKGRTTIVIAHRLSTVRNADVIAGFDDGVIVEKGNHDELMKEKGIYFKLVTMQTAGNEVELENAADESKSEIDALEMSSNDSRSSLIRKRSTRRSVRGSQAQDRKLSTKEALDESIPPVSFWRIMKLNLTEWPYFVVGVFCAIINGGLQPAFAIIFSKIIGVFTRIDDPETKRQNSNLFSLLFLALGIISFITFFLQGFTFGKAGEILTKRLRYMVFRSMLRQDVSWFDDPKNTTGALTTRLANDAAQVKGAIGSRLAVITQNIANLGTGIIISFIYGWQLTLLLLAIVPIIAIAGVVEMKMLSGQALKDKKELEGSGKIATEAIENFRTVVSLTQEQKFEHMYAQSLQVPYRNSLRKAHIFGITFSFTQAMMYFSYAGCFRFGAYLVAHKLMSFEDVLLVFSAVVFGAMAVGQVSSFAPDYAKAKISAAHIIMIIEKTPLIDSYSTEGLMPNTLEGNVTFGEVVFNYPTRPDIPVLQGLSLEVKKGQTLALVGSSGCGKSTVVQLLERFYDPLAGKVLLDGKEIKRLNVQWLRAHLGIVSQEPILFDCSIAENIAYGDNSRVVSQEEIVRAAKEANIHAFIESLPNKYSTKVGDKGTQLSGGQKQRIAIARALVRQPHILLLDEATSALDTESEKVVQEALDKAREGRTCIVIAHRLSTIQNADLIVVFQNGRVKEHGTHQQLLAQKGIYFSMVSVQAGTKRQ

On to `C=CCNC1=C2C[C@@H](C)C[C@H](OC)[C@H](O)[C@@H](C)/C=C(\C)[C@H](OC(N)=O)[C@@H](OC)/C=C\C=C(\C)C(=O)NC(=CC1=O)C2=O`, for which the viability in test [1] (at 0.000305 µM, OCI-C5x cells, with rucaparib 10 µM, 100% = cells with rucaparib alone) is 110% (inactive); in [1] (at 0.000305 µM, OCI-C5x cells, without rucaparib), 101% (inactive); in [1] (at 0.000305 µM, OCI-P5x cells, with rucaparib 20 µM, 100% = cells with rucaparib alone), 119% (inactive); in test [1] (at 0.000305 µM, OCI-P5x cells, without rucaparib), 124% (inactive); in test [1] (at 0.00122 µM, OCI-C5x cells, with rucaparib 10 µM, 100% = cells with rucaparib alone), 113% (inactive); in test [1] (at 0.00122 µM, OCI-C5x cells, without rucaparib) it was 108% (inactive). The viability in [1] (at 0.00122 µM, OCI-P5x cells, with rucaparib 20 µM, 100% = cells with rucaparib alone) was 126% (inactive); in test [1] (at 0.00122 µM, OCI-P5x cells, without rucaparib), 121% (inactive); in test [1] (at 0.00488 µM, OCI-C5x cells, with rucaparib 10 µM, 100% = cells with rucaparib alone), 110% (inactive); in test [1] (at 0.00488 µM, OCI-C5x cells, without rucaparib), 117% (inactive); in test [1] (at 0.00488 µM, OCI-P5x cells, with rucaparib 20 µM, 100% = cells with rucaparib alone), 122% (inactive); in [1] (at 0.00488 µM, OCI-P5x cells, without rucaparib), 126% (inactive). The viability in test [1] (at 0.0195 µM, OCI-C5x cells, with rucaparib 10 µM, 100% = cells with rucaparib alone) is 120% (inactive); in test [1] (at 0.0195 µM, OCI-C5x cells, without rucaparib) it was 116% (inactive); in test [1] (at 0.0195 µM, OCI-P5x cells, with rucaparib 20 µM, 100% = cells with rucaparib alone) it was 119% (inactive); in test [1] (at 0.0195 µM, OCI-P5x cells, without rucaparib), 115% (inactive); in test [1] (at 0.0781 µM, OCI-C5x cells, with rucaparib 10 µM, 100% = cells with rucaparib alone), 133% (inactive); in test [1] (at 0.0781 µM, OCI-C5x cells, without rucaparib), 112% (inactive). In addition, the viability in test [1] (at 0.0781 µM, OCI-P5x cells, with rucaparib 20 µM, 100% = cells with rucaparib alone) was 41.9% (active); in test [1] (at 0.0781 µM, OCI-P5x cells, without rucaparib) it was 35.9% (active); in test [1] (at 0.313 µM, OCI-C5x cells, with rucaparib 10 µM, 100% = cells with rucaparib alone) it was 104% (inactive); in [1] (at 0.313 µM, OCI-C5x cells, without rucaparib), 56.1% (active); in test [1] (at 0.313 µM, OCI-P5x cells, with rucaparib 20 µM, 100% = cells with rucaparib alone), 12.5% (active); in test [1] (at 0.313 µM, OCI-P5x cells, without rucaparib), 8.71% (active). In addition, the viability was 28.6% (active) in test [1] (at 1.25 µM, OCI-C5x cells, with rucaparib 10 µM, 100% = cells with rucaparib alone); 27.2% (active) in [1] (at 1.25 µM, OCI-C5x cells, without rucaparib); 5.52% (active) in test [1] (at 1.25 µM, OCI-P5x cells, with rucaparib 20 µM, 100% = cells with rucaparib alone); 5.3% (active) in [1] (at 1.25 µM, OCI-P5x cells, without rucaparib); 8.53% (active) in test [1] (at 5 µM, OCI-C5x cells, with rucaparib 10 µM, 100% = cells with rucaparib alone); 8.44% (active) in test [1] (at 5 µM, OCI-C5x cells, without rucaparib). Moreover, the viability was 2.79% (active) in test [1] (at 5 µM, OCI-P5x cells, with rucaparib 20 µM, 100% = cells with rucaparib alone) and 1.94% (active) in test [1] (at 5 µM, OCI-P5x cells, without rucaparib).
As for `O=C1N[C@H](Cc2ccc(O)cc2)C(=O)N2CCN(C(=O)c3cccc4ccccc34)C[C@H]12`, the z-score in test [2] (setting [10]) is 0.285 (inactive); in test [2] (setting [11]), -0.378; in test [3], -0.195 (inactive).
Regarding `C[C@H]1NC(=O)NC1=O`, the fluorescence slope change in test [4] is 1.4% (inactive). For the same compound, the survival in test [5] is 3.67 (inactive). Further, the z-score was 0.723 (inactive) in [2] (setting [10]) and -0.336 in test [2] (setting [11]).
As to `NC(=O)Cc1ccccc1Oc1nccc(-c2c(-c3ccc(F)cc3)ncn2C2CCNCC2)n1`, the liver cell % of control in test [6] is 110%. Further, the parasite % of control in test [6] is 160% (inactive). Further, in [7], the percent of negative control (+Dex) was 105% (inactive). In addition, the z-score in [7] is 0.475; in test [8], -0.78 (inactive); in test [9], 0.598 (inactive); in [2] (setting [10]) it was -0.586 (inactive); in [2] (setting [11]) it was -0.373.
As for `COc1cccc(Nc2nccc(-c3cnn4ncccc34)n2)c1`, the liver cell % of control in test [6] was 85.6%. Further, the parasite % of control in test [6] is 13.4% (inactive). The percent of negative control (+Dex) in test [7] was 3% (active). For the same compound, the z-score in test [7] is -9.21; in [8] it was 0.695 (inactive); in [9], -1.68 (inactive); in test [2] (setting [10]) it was 0.875 (inactive); in test [2] (setting [11]), 1.18.
The compound `COc1cccc(-n2ncc3c(N/N=C/c4ccc(S(C)(=O)=O)cc4)ncnc32)c1` had a liver cell % of control in [6] of 107%. Further, the parasite % of control in test [6] was 26.1% (inactive). The percent of negative control (+Dex) in test [7] is 136% (active). For the same compound, the z-score in test [7] is 0.965; in test [8], -1.31 (inactive); in [9], -0.723 (inactive); in [2] (setting [10]), 1.75 (inactive); in [2] (setting [11]), -0.0857.
In [6], `NC(=O)c1cccc(Nc2nccc(Nc3cccc4[nH]ncc34)n2)c1` showed a liver cell % of control of 75%. For the same compound, in test [6], the parasite % of control is 429% (inactive). Besides, the percent of negative control (+Dex) in test [7] was 95.5% (inactive). The z-score is 0.725 in [7]; -0.905 (inactive) in test [8]; 1.14 (inactive) in test [9]; 0.00705 (inactive) in test [2] (setting [10]); -0.0979 in test [2] (setting [11]).
